This excerpt belongs to a sample that is enriched for hits.
L3MBTL1 block = inhibitors of human L3MBTL1 | Q9Y468 | AlphaScreen L3MBTL1–H3K9me1 peptide binding | Potency, µM (series often up to 57.1 µM), for the others: at the highest dose activity, negative = inhibition, actives largely listed as inhibitors | actives 0.66% (n = 230,000); also: nearly all actives have a fitted effect of over 60% in size
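Displacement of a biotinylated histone H3(1-15) peptide monomethylated at Lys9 (75 nM) from L3MBTL1 (50 nM) was measured by AlphaScreen after a 30 min room-temperature compound incubation; cefsulodin titration served as intraplate control.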
APEX1 inh = blocks human APE1 abasic DNA cleavage. P27695. recombinant APE1, TAMRA/BHQ-2 abasic DNA cleavage fluorescence. Potency, µM (top dose mostly 65.8 µM), for inactives: at the highest dose activity change, negative = inhibition, usual class: inhibitors. actives 0.35% (n = 350,000). AID 2517;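 also: plate controls were vehicle for no effect and reference inhibitor for full effect; nearly all actives have a fitted effect of over 55% in size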
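Enzyme (0.75 nM final) and test compound are incubated 15 min at room temperature before adding 50 nM quenched THF abasic-site duplex. Cleavage dequenches TAMRA, followed at 525/598 nm over three reads one minute apart.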
KDM4E inh = blocks human JMJD2E demethylase activity | B2RXH2 | JMJD2E catalytic domain, FDH-coupled NADH fluorescence (FDH is formaldehyde dehydrogenase) | Potency, µM (top dose mostly 57.1 µM), for the others: at the top dose activity change, negative = inhibition, hits mostly inhibitors | actives 1.6% (n = 230,000); active = well fitted inhibition curve with a large enough effect, not every such curve was filed as active; inconclusive = small, poorly fitted or top-dose-only effect, or another doubt; inactive = no such curve, though single readings can be large or run the other way;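 also: 0% = wells with enzyme and -100% = buffer wells without enzyme; nearly all actives have a fitted effect of over 50% in size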
BLM inh = Bloom syndrome helicase (human) inhibition. P54132. recombinant BLM DNA unwinding, fluorescence dequenching. Potency, µM (top dose mostly 56.1 µM), for inactives: at the top dose activity change, negative = inhibition, hits mostly inhibitors. actives 0.2% (n = 350,000). AID 2528;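 also: plate controls were vehicle for no effect and no enzyme for full effect; nearly all actives have a fitted effect of over 35% in size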
Target sequence (P54132 whole entry, looked up): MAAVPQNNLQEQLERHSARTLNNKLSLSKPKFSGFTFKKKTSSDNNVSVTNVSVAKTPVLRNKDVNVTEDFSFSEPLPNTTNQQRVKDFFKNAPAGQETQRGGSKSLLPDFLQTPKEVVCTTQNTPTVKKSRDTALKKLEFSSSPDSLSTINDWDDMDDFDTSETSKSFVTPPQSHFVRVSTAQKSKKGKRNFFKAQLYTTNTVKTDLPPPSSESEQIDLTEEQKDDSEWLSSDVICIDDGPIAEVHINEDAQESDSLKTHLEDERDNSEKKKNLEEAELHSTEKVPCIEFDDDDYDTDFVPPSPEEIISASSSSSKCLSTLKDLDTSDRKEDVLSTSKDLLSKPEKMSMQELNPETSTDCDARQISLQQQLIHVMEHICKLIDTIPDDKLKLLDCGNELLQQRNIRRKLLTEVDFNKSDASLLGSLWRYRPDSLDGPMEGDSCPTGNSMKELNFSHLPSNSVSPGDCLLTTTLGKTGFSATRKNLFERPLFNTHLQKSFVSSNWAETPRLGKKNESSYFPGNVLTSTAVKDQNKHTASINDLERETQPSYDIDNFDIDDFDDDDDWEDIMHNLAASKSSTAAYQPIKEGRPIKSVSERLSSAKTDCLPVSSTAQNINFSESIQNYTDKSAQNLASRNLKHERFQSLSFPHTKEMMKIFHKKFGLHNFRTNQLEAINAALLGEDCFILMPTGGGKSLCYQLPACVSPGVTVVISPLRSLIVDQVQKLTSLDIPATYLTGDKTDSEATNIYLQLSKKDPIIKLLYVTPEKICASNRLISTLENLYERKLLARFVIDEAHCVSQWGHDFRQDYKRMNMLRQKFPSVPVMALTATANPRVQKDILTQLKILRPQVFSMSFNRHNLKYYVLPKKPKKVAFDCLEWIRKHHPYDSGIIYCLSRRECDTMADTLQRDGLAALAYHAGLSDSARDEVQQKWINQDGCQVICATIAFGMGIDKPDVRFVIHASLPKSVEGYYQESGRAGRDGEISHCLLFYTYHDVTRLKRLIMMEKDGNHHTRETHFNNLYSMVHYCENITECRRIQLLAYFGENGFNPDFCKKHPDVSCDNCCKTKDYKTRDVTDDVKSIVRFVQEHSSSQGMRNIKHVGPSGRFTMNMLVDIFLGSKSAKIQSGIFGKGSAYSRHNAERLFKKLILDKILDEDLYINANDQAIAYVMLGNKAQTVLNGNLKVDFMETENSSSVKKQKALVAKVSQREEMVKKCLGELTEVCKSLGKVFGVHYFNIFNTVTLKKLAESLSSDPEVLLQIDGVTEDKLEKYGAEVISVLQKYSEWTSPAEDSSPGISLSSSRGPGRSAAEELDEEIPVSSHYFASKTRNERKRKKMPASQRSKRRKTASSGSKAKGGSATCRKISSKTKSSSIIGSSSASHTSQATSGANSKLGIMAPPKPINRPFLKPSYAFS
RECQ1 helicase = inhibitors of human RECQ1 DNA helicase. P46063. RECQ1 DNA unwinding, red fluorescence kinetic read. Potency, µM (highest dose often 57.3 µM), for inactives: at the highest dose activity, negative = inhibition, usual class: inhibitors. actives 0.54% (n = 240,000);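 also: plate controls were vehicle for no effect and no enzyme for full effect; nearly all actives have a fitted effect of over 30% in size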
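RECQ1T1 50 nM; forked duplex (20 bp + 30-nt ss tails) 200 nM, ATP 2 mM final; pH 8.0, 2 mM MgCl2, 2.5 ug/ml poly(dI-dC); 15 min compound preincubation; discontinuous kinetic read over 2 h at RT.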
TDP1 inh = TDP1 (human) enzyme inhibition | recombinant TDP1, AlphaScreen DNA substrate cleavage | Potency, µM (highest dose often 130 µM), inactives show at the highest dose activity change, negative = inhibition, hits mostly inhibitors | Q9NUW8 | actives 0.28% (n = 350,000); also: nearly all actives have a fitted effect of over 40% in size
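Tdp1 1 nM final; 15 min RT w/ cpd; substrate 15 nM, 5 min; beads 10 ug/ml, 10 min; AlphaScreen read. Neg ctrl: no enzyme.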
The depositor's hits bear a star; i = inactive; ? = inconclusive; nt = no result shown; [ ] = dose if it differs, or a comment. Unless noted, calls follow the shape of the dose curve; as a rule, active = well fitted curve in the direction sought with a large enough effect; inconclusive = small, poorly fitted or top-dose-only effect, or another doubt; inactive = no such curve, though single readings can be large; an effect the other way counts as inactive or inconclusive. Unless noted, % is scaled to controls: 0 for no effect and ±100 for the full control effect; potency is read from the fitted curve at half-maximal effect.

SMILES	L3MBTL1 block	APEX1 inh	KDM4E inh	BLM inh	RECQ1 helicase	TDP1 inh
CC(C)(C)[C@H]1C=C(C(=O)Nc2ccccc2)O[C@@H](OCc2ccc(CO)cc2)C1	11%	-5%	5%	-11%	28µM*	5%
Cc1ccc(C)c(NC(=S)Nc2cccc3cnccc23)c1	-1%[11.4 µM]	-1%	28µM*	-7%	i	-3%
CSC1=NSC2=NC(=O)/C(=C\c3coc4ccccc4c3=O)C(=N)N12	15%	-10%	?	-12%	-3%	-3%
CN1CCc2c(sc3ncn4nc(-c5ccccc5O)nc4c23)C1	nt	-5%	22µM*	76%	-9%	10%
CC(=O)NCCNc1ccnc(-c2ccccc2C(F)(F)F)n1	nt	-2%	nt	4%	-4%	nt
Cc1ccccc1OCCCN1CCCC1	-19%	2%	-17%	0%	2%	-6%
CCCOCc1ccc(O)c2ncccc12	28µM*	-4%	14µM*	-2%	24%	nt
COc1cc([C@@H]2Oc3cc(C4Oc5cc(O)cc(O)c5C(=O)[C@H]4O)ccc3O[C@H]2CO)ccc1O (stereo not given in full)	-15%	-9%	nt	nt	nt	nt
NCCC[C@@H](CC(=O)N[C@@H]1CCNC[C@H]1C(=O)N[C@H](CC(=O)N[C@@H](CCC(=O)O)CC(=O)O)Cc1ccccc1)NC(=O)C[C@H](Cc1ccccc1)NC(=O)[C@@H]1CCCC[C@H]1N	nt	16%	-8%	-2%	1%	6%
O=[N+]([O-])/C(C=Nc1ccccc1O)=C\Nc1ccccc1O	-15%	-3%	13µM*	-4%	-10%	4%
NC(=O)c1cccnc1Oc1ccccc1	-1%	2%	2%	-4%	-7%	6%
O=C(c1cc2ncc(Br)cn2n1)N1CCN(C(=O)c2ccco2)CC1	?	-2%	-2%	-18%	-3%	22µM*
CNc1nc(-c2c(C)[nH]c3ccc(OC)cc23)cs1	nt	45%	nt	-4%	nt	nt
CC(=O)Nc1c(S(=O)(=O)c2ccccc2)c2nc3ccccc3nc2n1Cc1ccccc1	2%	-9%	?	-3%	-4%	2%
CCOc1ccc(C(=O)OCC(=O)NC2CCCCCCC2)cc1	14%	19%	nt	nt	nt	0%
CS(=O)(=O)c1ccc(Cn2c3c(c4cc(F)cc(F)c42)CCC[C@H]3CC(=O)O)cc1	nt	-7%	-25%	-6%	-1%	14%[56.1 µM]
COc1ccc(OCCn2cc(/C=N/NC(=O)c3ccncc3)c3ccccc32)cc1	-5%	3%	?	-13%	-25%	8%
COc1ccc(CN(Cc2ccccc2)C(=O)c2ccccc2O)cc1COc1ccc(NC(C)=O)cc1	nt	nt	nt	nt	nt	-13%
Oc1ccccc1/C=N/Nc1nccnc1Cl	nt	-3%	25µM*	-5%	-14%	8%
COc1ccc(Cn2ncc3c4sc(C)cc4n(C)c3c2=O)cc1	nt	nt	nt	nt	nt	-3%
O=C(O)C1Cc2[nH]cnc2C(c2ccccc2O)N1 (stereo not given)	4%	3%	32µM*	4%	-2%	0%
CC(=O)Nc1c([N+](=O)[O-])cc2[nH]c(=O)[nH]c2c1[N+](=O)[O-]	-7%	-2%	25µM*	-1%	-8%	2%
CC(C)CC(=O)Nc1nc2c(s1)CC(C(C)(C)C)CC2 (stereo not given)	nt	nt	nt	0%	nt	9%
O=C(/C=C\c1ccc(O)c(O)c1)O[C@@H]1C[C@](O)(C(=O)O)C[C@@H](O)[C@@H]1O	nt	-2%[21 µM]	4.5µM*	1%[21.4 µM]	-4%[25.9 µM]	12%[21 µM]
COC(=O)N/N=C/c1cc(C)n(-c2ccc(Br)cc2)c1C	-18%	4%	25µM*	-4%	i	5%
SMILES	L3MBTL1 block	APEX1 inh	KDM4E inh	BLM inh	RECQ1 helicase	TDP1 inh
COc1cccc(/C=N\NC(=O)C2C(=O)NCC2c2ccccc2)c1O (stereo not given)	13%	13%	28µM*	-1%	-5%	0%
NS(=O)(=O)c1cccc2c1c([N+](=O)[O-])cc1nc(O)c(O)nc12	-12%	-12%	?	-9%	-2%	-12%[56.1 µM]
CCc1nn(CC(=O)NCc2ccco2)c(=O)c2cc3c(OC)cccc3n12	nt	nt	nt	-8%	nt	0%
COc1cc(/C=C2\SC(=S)N(NS(=O)(=O)c3ccccc3)C2=O)ccc1O	-4%	-11%	3%	-6%	28µM*	nt
OC[C@H](S)CS	nt	nt	nt	6%	nt	13µM*
Cc1ccc(O)c(N=CC2=C(O)c3ccccc3C2=O)c1	?	-9%	-5%	-8%	-17%	10%
COc1cccc(NC(=O)Cn2c(CCC(=O)O)ccc2-c2ccc(Cl)cc2)c1	-19%	1%	28µM*	3%	-9%	7%
COc1ccc(C2N(Cc3ccccc3)C(=O)c3ccccc3N2C)cc1COc1ccc(NC(C)=O)cc1 (stereo not given)	nt	nt	nt	nt	nt	-10%
COc1ccc(CCn2c(=S)[nH]c(=O)c3nccnc32)cc1OC	nt	nt	nt	nt	nt	0%
O=S(=O)(O)c1cc(O)c2c(O)c(N=Nc3cc(Cl)ccc3O)c(S(=O)(=O)O)cc2c1	nt	12µM*	nt	70%	nt	nt
COC1=C(Nc2ccccc2)C(=O)c2ccccc2C1=O	32µM*	7%	4%	-11%	-2%	0%
O=C(Nc1ccc2oc(-c3ccccc3F)nc2c1)c1ccccc1Cl	nt	nt	nt	-7%	nt	3%[12.3 µM]
CC(=O)c1sc(C(=O)O)c(-c2ccco2)c1-c1ccco1	?	?	-2%	27%	-2%	50µM*
COc1cc(/C=N/Nc2nc3ccccc3s2)ccc1OC(=O)c1ccccc1F	-1%	5%	-1%	1%	0%	-5%
Cn1cnnc1Sc1ccc(C(=O)OCC(=O)Nc2ccccc2)cc1[N+](=O)[O-]	-16%	-2%	5%	5%	-15%	-1%
